Consider 5 compounds from PubChem BioAssay (EPA / NIEHS).

Each structure is given as a SMILES string. Several values for one entry are separate records, joined by “and”; a condition that tells them apart may be missing. Identical values can stand only once. Records with an inconclusive call do not appear. Some structures have more than one record in an assay (separate samples or runs), and their calls can disagree. Activity calls are given as the source filed them. Rule for the calls, unless noted: active = hit-call score of the fitted dose curve at least 0.9, where 1 is the maximum; inactive = score below 0.9.

Read-out in test [1]: Intercellular Adhesion Molecule 1 (ICAM1), ICAM1 (gene 3383)
Put plainly: BSK_hDFCGF_ICAM1: BioMAP Diversity Plus: hDFCGF Assay for Intercellular Adhesion Molecule 1 (ICAM1) Biomarker Activity (AID 2284287). As to conditions: primary human foreskin fibroblasts. A digest of the protocol:
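ICAM-1 ELISA readout 24 h after dosing, DMSO as baseline, in human dermal foreskin fibroblast cultures. Cytotoxicity checked in parallel wells by SRB staining (0.1% SRB, 10% TCA fixation, 560 nm).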

Read-out in the next test: CD40, CD40 (gene 958)
Put plainly: BSK_IMphg_CD40: BioMAP Diversity Plus: IMphg Assay for CD40 Biomarker Activity (AID 2284288). The conditions noted are these: primary human endothelial cells with macrophages. A digest of the protocol:
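ELISA read-out of cell-surface CD40 at 24 h in human venular endothelial cell/macrophage co-cultures. Activity fitted in the positive direction against DMSO; parallel SRB staining (560 nm) gauges overt cytotoxicity.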

Read-out in test [2]: TIMP metallopeptidase inhibitor 2 (TIMP2), TIMP2 (gene 7077)
Nature of the test: BSK_hDFCGF_TIMP2: BioMAP Diversity Plus: hDFCGF Assay for TIMP metallopeptidase inhibitor 2 (TIMP2) Biomarker Activity (AID 2284289). The conditions noted are these: primary human foreskin fibroblasts. An outline of the steps:
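Primary human foreskin fibroblasts in the hDFCGF system, dosed for 24 h; TIMP-2 level measured by ELISA, fitted in the positive direction against DMSO; cytotoxicity checked in parallel by sulforhodamine B total protein staining.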

Read-out in test [3]: Interleukin-1 alpha (IL1a), IL1A (gene 3552)
Nature of the test: BSK_IMphg_IL1a: BioMAP Diversity Plus: IMphg Assay for Interleukin-1 alpha (IL1a) Biomarker Activity (AID 2284290). As to conditions: primary human endothelial cells with macrophages. A digest of the protocol: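 IL-1α is quantified by ELISA at 24 h in the endothelial/macrophage IMphg co-culture, with gain of signal fitted relative to DMSO. Parallel SRB total-protein staining flags overt toxicity.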

Read-out in test [4]: E-selectin (Homo sapiens) (UniProt P16581)
Put plainly: BSK_IMphg_ESelectin: BioMAP Diversity Plus: IMphg Assay for Eselectin Biomarker Activity (AID 2284291). The conditions noted are these: primary human endothelial cells with macrophages. A digest of the protocol: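 Analysed against DMSO baseline in the positive fitting direction, this endpoint is an ELISA read of E-selectin. It comes from human venular endothelial cells co-cultured with macrophages, sampled 24 h post-dose.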

Test [5] is described as follows: BSK_IMphg_SRB: Viability Assessment in the BioMAP Diversity Plus: IMphg Assay (AID 2284292).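 Note: measured one day after compound addition.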 The conditions noted are these: primary human endothelial cells with macrophages. A digest of the protocol: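 SRB viability endpoint: cultures of human endothelial cells plus macrophages fixed with 10% TCA, stained with 0.1% SRB, read at 560 nm 24 h post-dosing. Only gain-of-signal fitted, relative to DMSO.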

Read-out in test [6]: Macrophage colony-stimulating factor (MCSF), CSF1 (gene 1435)
Put plainly: BSK_IMphg_MCSF: BioMAP Diversity Plus: IMphg Assay for Macrophage colony-stimulating factor (MCSF) Biomarker Activity (AID 2284293). As to conditions: primary human endothelial cells with macrophages. A digest of the protocol:
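M-CSF was measured by ELISA in human venular endothelial cell/macrophage co-cultures dosed for 24 hours. Sulforhodamine B staining of parallel cultures assessed cytotoxicity; data fitted against DMSO baseline.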

A short description of test [7]: BSK_IMphg_SRB.Mphg: Macrophage Viability Assessment in the BioMAP Diversity Plus: IMphg Assay (AID 2284295). The conditions noted are these: primary human endothelial cells with macrophages. A digest of the protocol: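 Cytotoxicity read-out: parallel cultures fixed with 10% TCA, stained with 0.1% sulforhodamine B, read at 560 nm. System combines venular endothelium and macrophages; sampled 24 h post-dosing, fitted positively relative to DMSO control.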

Read-out in test [8]: Thrombomodulin, THBD (gene 7056)
Nature of the test: BSK_LPS_Thrombomodulin: BioMAP Diversity Plus: LPS Assay for Thrombomodulin Biomarker Activity (AID 2284296). As to conditions: primary human HUVEC with PBMC. A digest of the protocol:
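Thrombomodulin on the surface of LPS-activated endothelial/PBMC co-cultures was quantified by ELISA at 24 hours post-dosing, with DMSO as baseline. Parallel SRB total-protein staining flagged overt cytotoxicity.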

Read-out in another test: CD69, CD69 (gene 969)
Nature of the test: BSK_LPS_CD69: BioMAP Diversity Plus: LPS Assay for CD69 Biomarker Activity (AID 2284303). As to conditions: primary human HUVEC with PBMC. An outline of the steps: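 CD69 surface levels were read by ELISA after 24 h chemical treatment of an LPS-stimulated HUVEC plus PBMC co-culture; positive-direction fit against DMSO vehicle.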

Test [9] can be described thus: IUF_NPC2c_oligodendrocyte_migration_120hr: Leibniz Research Institute for Environmental Medicine (IUF) 120-hour Neural Progenitor Cell Migration Assay for Oligodendrocyte Migration (NPC2c) (AID 2284297).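 Note: O4-positive oligodendrocyte migration distance divided by radial glia migration distance.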 An outline of the steps:
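Using fetal brain neural progenitor spheres differentiating in N2 medium at 37C, compounds were present for 120 h. Oligodendrocyte migration distance, normalized to radial glia migration, was measured from imaged O4 staining.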

Test [10] in a line: IUF_NPC2a_radial_glia_migration_120hr: Leibniz Research Institute for Environmental Medicine (IUF) 120-hour Neural Progenitor Cell Migration Assay for Radial Glia Migration (NPC2a) (AID 2284298). A digest of the protocol:
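Exposure of 0.3 mm primary hNPC spheres runs day 0 to 120 h with a half-volume medium change at day 3. Fixed cells get Hoechst staining; high-content analysis of nuclear positions yields radial glia migration distance per well, compared against DMSO controls.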

Test [11] is described as follows: IUF_NPC2a_radial_glia_migration_72hr: Leibniz Research Institute for Environmental Medicine (IUF) 72-hour Neural Progenitor Cell Migration Assay for Radial Glia Migration (NPC2a) (AID 2284299). A digest of the protocol: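 Spheres of human primary neural progenitors migrate on poly-D-lysine/laminin under compound exposure at 37C, 5% CO2. The 72 h radial glia migration distance comes from brightfield images, measured manually.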

Test [12] is described as follows: IUF_NPC2b_neuronal_migration_120hr: Leibniz Research Institute for Environmental Medicine (IUF) 120-hour Neural Progenitor Cell Migration Assay for Neuron Migration (NPC2b) (AID 2284300). A digest of the protocol: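 Fetal human NPC spheres migrate on PDL/laminin during 120 h compound treatment; neuronal migration distance, glia-normalized, scored versus DMSO control.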

Test [13] is described as follows: IUF_NPC3_neuronal_differentiation_120hr: Leibniz Research Institute for Environmental Medicine (IUF) 120-hour Neuronal Differentiation Assay (NPC3) (AID 2284301). An outline of the steps:
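hNPC spheres, PDL/laminin, DMEM/F12 3:1 + 1% N2, 37C, 5% CO2; 7 concentrations + solvent control, 5 d exposure, half-change day 3. Fix 120 h; TUBB3/Hoechst ICC, CNN neuron calling; % neurons vs nuclei, DMSO-normalized.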

Test [14] in a line: IUF_NPC4_neurite_length_120hr: Leibniz Research Institute for Environmental Medicine (IUF) 120-hour Neuronal Morphology Assay for Neurite Length (NPC4) (AID 2284302). A digest of the protocol:
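hNPC spheres (0.3 mm, fetal brain GW 16-19) on PDL/laminin, DMEM:F12 3:1 + 1% N2, 37C 5% CO2; 7 concs + solvent control, day 0-5, half medium change d3; fix 120 h, TUBB3 ICC, mean neurite length um vs DMSO.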

The nature of test [15]: IUF_NPC5_oligodendrocyte_differentiation_120hr: Leibniz Research Institute for Environmental Medicine (IUF) 120-hour Oligodendrocyte Differentiation Assay (NPC5) (AID 2284304; active = hit-call score of the fitted dose curve at least 0.9, where 1 is the maximum;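 note: primary human fetal neural progenitor spheres plated to migrate and differentiate; share of O4-positive cells among Hoechst nuclei found by CNN image analysis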). An outline of the steps:
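After plating on poly-D-lysine/laminin, fetal-derived hNPC spheres differentiated for 120 h at 37C in compound-containing N2 medium, refreshed by half on day 3. O4 immunostaining over Hoechst nuclei in the migration zone gave oligodendrocyte percentage relative to DMSO.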

A short description of test [16]: IUF_NPC4_neurite_area_120hr: Leibniz Research Institute for Environmental Medicine (IUF) 120-hour Neuronal Morphology Assay for Neurite Area (NPC4) (AID 2284305; active = hit-call score of the fitted dose curve at least 0.9, where 1 is the maximum). An outline of the steps:
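hNPC spheres on PDL/laminin, N2 medium, 37C/5% CO2; dosed day 0, half-medium refresh day 3; fixed 120 h; TUBB3/Hoechst ICC, high-content imaging; neurite area = mean pixels per neuron (nuclei excluded); DMSO baseline, max 0.1%.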

Test [17] is described as follows: IUF_NPC2-5_cytotoxicity_72hr: Cytotoxicity Assessment at 72 hours in the Leibniz Research Institute for Environmental Medicine (IUF) Neural Progenitor Cell Migration and Differentiation Assay for Cytotoxicity (NPC2-5) (AID 2284306; active = hit-call score of the fitted dose curve at least 0.9, where 1 is the maximum;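 note: LDH release into supernatant measured by resorufin fluorescence marking membrane damage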). A digest of the protocol:
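hNPC spheres (0.3 mm), PDL/laminin, DMEM/F12 3:1 + 1% N2; cpd from d0, 7 concs + SC, DMSO max 0.1%; half-medium refresh d3. Readout: supernatant LDH via resorufin fluorescence (RFU), 72 h; gain-of-signal fit.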

Test [18] is described as follows: IUF_NPC2-5_cytotoxicity_120hr: Cytotoxicity Assessment at 120 hours in the Leibniz Research Institute for Environmental Medicine (IUF) Neural Progenitor Cell Migration and Differentiation Assay (NPC2-5) (AID 2284307; active = hit-call score of the fitted dose curve at least 0.9, where 1 is the maximum). A digest of the protocol:
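Membrane-integrity loss is quantified by LDH in supernatant after five days of exposure of migrating, differentiating human fetal NPC spheres; seven serially diluted concentrations are tested with DMSO kept at or below 0.1%.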

E-selectin (Homo sapiens), sequence (P16581 whole entry, looked up): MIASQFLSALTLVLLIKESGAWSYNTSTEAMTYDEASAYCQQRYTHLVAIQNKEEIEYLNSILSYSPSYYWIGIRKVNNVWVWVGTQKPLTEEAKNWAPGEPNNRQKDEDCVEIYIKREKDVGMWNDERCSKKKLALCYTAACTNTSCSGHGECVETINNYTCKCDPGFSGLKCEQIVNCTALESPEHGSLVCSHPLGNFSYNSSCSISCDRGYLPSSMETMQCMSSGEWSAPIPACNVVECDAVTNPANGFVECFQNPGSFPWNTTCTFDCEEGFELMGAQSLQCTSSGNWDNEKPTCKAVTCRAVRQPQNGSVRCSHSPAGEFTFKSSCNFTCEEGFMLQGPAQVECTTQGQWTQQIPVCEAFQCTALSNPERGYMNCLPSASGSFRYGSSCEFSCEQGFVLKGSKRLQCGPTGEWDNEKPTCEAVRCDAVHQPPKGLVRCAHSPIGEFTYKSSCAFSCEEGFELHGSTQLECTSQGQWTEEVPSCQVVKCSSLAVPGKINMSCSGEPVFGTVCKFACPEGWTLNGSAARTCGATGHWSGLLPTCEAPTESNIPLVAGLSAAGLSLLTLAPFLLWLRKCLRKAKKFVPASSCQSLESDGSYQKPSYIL

As a reminder, the AC50 is the midpoint of the concentration-response curve, whichever way the signal moves. For the compound `C=CC(=O)OCC(F)(F)C(F)F`, the AC50 was 43.5 µM (active) and 29.6 µM (active) in test [1]; 21.6 µM (active) and 23.6 µM (active) with CD40, CD40 (gene 958); 5.95 µM (active) and 20.8 µM (active) in [2]; 44.6 µM (active) in [4]; 30 µM (active) and 39 µM (active) in test [8]; 43.8 µM (active) in the test with CD69, CD69 (gene 969). Besides, the outcome was “inactive” in test [3]; “inactive” in [4]; “inactive” in [5]; “inactive” in [6]; “inactive” in test [7]; “inactive” with CD69, CD69 (gene 969).

`O=C(O)C(F)(OC(F)(F)C(F)(F)C(F)(F)F)C(F)(F)F` (centres undefined): the outcome in test [1] is “inactive”; in the test with CD40, CD40 (gene 958) it was “inactive”; in [2], “inactive”; in test [3] it was “inactive”; in test [4] it was “inactive”; in test [5], “inactive”. The outcome in [6], in test [7], in test [8], in [9], in test [10] and in [11] was inactive. For the same compound, the outcome is “inactive” in [12]; “inactive” in [13]; “inactive” in the test with CD69, CD69 (gene 969); “inactive” in test [15]; “inactive” in test [17]; “inactive” in test [18]. The half-maximal activity concentration (AC50) in [3] is 0.22 µM (active); in [6] it was 0.22 µM (active); in test [7] it was 30 µM (active); in [14], 0.342 µM (active); in [16], 0.338 µM (active).

For `O=C(O)C=CC(F)(C(F)(F)F)C(F)(F)F`, the outcome was “inactive” in [1]; “inactive” with CD40, CD40 (gene 958); “inactive” in [2]; “inactive” in test [3]; “inactive” in test [4]; “inactive” in test [5]. The outcome in test [6] was “inactive”; in test [7], “inactive”; in [8] it was “inactive”; with CD69, CD69 (gene 969), “inactive”.

In the case of `CCCCOCCOP(=O)(OCCOCCCC)OCCOCCCC`, the compound was classed as inactive in test [9], in test [10], in test [11], in test [12], in test [13] and in test [14]. Also, the compound was classed as inactive in test [16] and in test [18]. Further, the AC50 in test [15] was 3.24 µM (active).

On to `NC(=O)C(F)(F)C(F)(F)F`, for which the outcome in test [1] is “inactive”; in the test with CD40, CD40 (gene 958), “inactive”; in [2], “inactive”; in test [3] it was “inactive”; in test [4] it was “inactive”; in [5] it was “inactive”. Further, the outcome in test [6] is “inactive”; in test [7], “inactive”; in [8], “inactive”; with CD69, CD69 (gene 969), “inactive”.
